Beta apoptosis: blocks beta cell apoptosis | AID 435005 | 0.8% of 300,000 active | INS-1E cytokine-induced death, ATP luminescence, 48 h; percent of positive-control rescue, neutral wells zero | protection from apoptosis, % (test concentration not listed);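 active = Every replicate reaches about 75%, or at least half do and their mean reaches it too, limit read from the data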;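 also: 0% = cytokine-treated negative control wells and 100% = positive control rescue; higher means more ATP so stronger rescue from cytokine killing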
Jurkat NFkB inh: lowers PMA/ionomycin-induced NF-kB signal in Jurkat cells. PMA/ionomycin-induced NF-kB luciferase reporter, luminescence. inhibition, % at 4 µM. 0.53% of 330,000 active; in the data active = inhibition above about 50%
Mdm2-MdmX inh: human Mdm2/MdmX binding inhibition; SaOS-2 split-luciferase Mdm2/MdmX complementation, luminescence; inhibition, % at 8 µM; 3% of 330,000 active;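 active = inhibition of at least 50% at 8 µM in the primary screen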
697 NFkB inh: lowers PMA/ionomycin-induced NF-kB signal in 697 B cells | 697 B-cell NF-kB luciferase reporter, 16 h | inhibition, % at 4 µM | 0.33% of 330,000 active; in the data active = inhibition above about 35%
Bfl-1 A1 inh: inhibitors of the anti-apoptotic protein A1, read as caspase activation; MEF A1-2A-BIM cells, Caspase-Glo 3/7 luminescence, 3 h; percent of clofoctol response, vehicle zero; caspase activation, % (no concentration beside the values); 0.066% of 330,000 active; AID 2462;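 active = over half of replicate activation scores above 10%, or exactly half above 10 with the replicate mean above 10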
NTR1 ag: agonists of human neurotensin receptor NTR1 | P30989 | activation, % at 20 µM | NTR1-U2OS beta-arrestin-GFP spot imaging, agonist mode | AID 493036 | 0.17% of 330,000 active;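 active = activation at or above 40% of the spot to cytoplasm intensity ratio, with at least 20 cells analyzed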;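 also: 0% = DMSO without peptide and 100% = 100 nM NTR1 peptide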
Target sequence (P30989 whole entry, looked up): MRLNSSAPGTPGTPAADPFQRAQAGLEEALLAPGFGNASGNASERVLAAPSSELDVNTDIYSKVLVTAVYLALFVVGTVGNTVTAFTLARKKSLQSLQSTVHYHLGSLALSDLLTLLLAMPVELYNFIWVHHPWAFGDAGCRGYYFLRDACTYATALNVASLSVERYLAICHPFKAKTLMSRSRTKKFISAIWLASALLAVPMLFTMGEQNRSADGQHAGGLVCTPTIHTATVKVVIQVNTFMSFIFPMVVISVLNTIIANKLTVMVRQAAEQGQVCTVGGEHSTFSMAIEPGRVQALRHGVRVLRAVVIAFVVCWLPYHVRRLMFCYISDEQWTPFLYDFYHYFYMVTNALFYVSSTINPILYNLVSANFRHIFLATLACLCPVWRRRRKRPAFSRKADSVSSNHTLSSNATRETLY
Mdm2 MdmX conf: confirmation of human Mdm2/MdmX interaction inhibitors. shares compounds with Mdm2-MdmX inh. Mdm2-MdmX binding, luminescent assay. inhibition, % at 8 µM. 55% of 10,000 active; in the data active = inhibition above about 40%
Full FLuc ctr: counter-screen for Mdm2/MdmX inhibitors: full-length luciferase. shares compounds with Mdm2-MdmX inh. SaOS-2 full-length luciferase counterscreen, luminescence. inhibition, % at 8 µM. 77% of 6,200 active;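 active = mean inhibition at 8 µM reaching about 37%, which flags the compound as non-specific, limit read from the data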;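 also: p53-null SaOS-2 cells with luciferase driven by a doxycycline-inducible promoter; compound on cells about two nights before reading with doxycycline added after day one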
Active calls of the source: *; nt = not tested or not shown. A selection: hits, their analogues and other compounds. The true share with any hit is near 3.8%.

SMILES	Beta apoptosis	Jurkat NFkB inh	Mdm2-MdmX inh	697 NFkB inh	Bfl-1 A1 inh	NTR1 ag	Mdm2 MdmX conf	Full FLuc ctr
Cc1cc(C)c(/C=N/NC(=O)c2nnn(-c3nonc3N)c2CN2CCC(C)CC2)c(C)c1	18	2	19	-9	0	24	nt	nt
CC1=NN(C(N)=S)C(=O)C1N=Nc1ccc(Cl)cc1 (centres undefined)	26	-74	-80	-230	-10	0	nt	nt
COc1ccc(-n2nc(C(=O)NCC(=O)Nc3cc(OC)c(OC)c(OC)c3)c3ccccc3c2=O)cc1	7	10	52*	22	0	-1	33	nt
Cn1nnnc1Sc1ncnc2scc(-c3ccccc3Cl)c12	-19	-14	68*	-1	1	-1	59*	21
CCOC(=O)C1=Nc2ccccc2C1=[N+]=[N-]	107*	-26	51*	-20	-1	1	9	nt
O=C(CCCNC(=O)c1ccc(Cl)cc1)NCc1ccccc1F	-2	9	9	-17	0	1	nt	nt
CC(C)Cn1c(=O)c(C(=O)Nc2ccncc2)c(O)c2ccccc21	19	17	69*	0	0	8	51*	38*
N=c1c2c(-c3ccccc3)c(-c3ccccc3)n(Cc3ccco3)c2ncn1CCN1CCOCC1	3	-6	55*	-29	-1	10	33	nt
O=C(COC(=O)Cc1ccc(Br)cc1)Nc1ccc(Cl)cn1	0	-8	3	1	-2	-1	nt	nt
COc1cc(NC(=O)c2ccc(Cl)cc2Cl)ccc1-c1cc2ccccc2oc1=O	8	26	57*	14	4	3	26	nt
N/C(Cn1cncn1)=N\OC(=O)c1ccc(Cl)cc1	-1	-2	51*	4	1	-1	-6	nt
Cc1cc(C)n2[nH]c(=O)c(N=Nc3ccc(S(N)(=O)=O)cc3)c2n1	1	-2	-28	19	1	-1	nt	nt
O=[N+]([O-])c1ccc(-c2nc(-c3cccs3)c(-c3cccs3)[nH]2)cc1	32	2	56*	-13	1	-6	15	nt
Cn1c(N2CCN(C(c3ccccc3)c3ccccc3)CC2)nc2c1c(=O)[nH]c(=O)n2C	4	24	60*	13	1	8	58*	87*
O=[N+]([O-])c1cccnc1N1CCC(c2cc(-c3ccc(Cl)cc3)n[nH]2)CC1	3	7	54*	-35	1	19	1	nt
Cc1ccc2c(c1)[C@H]1[C@H](CO2)[C@H](c2ccccc2)[C@]2(C)C(=O)Nc3ccc(Cl)cc3C(=O)N12	1	0	35	7	0	0	nt	nt
Cc1cc(-c2nnc3n2N=C(c2ccccc2)CS3)n[nH]1	-3	1	26	30	-2	4	nt	nt
COc1cc(OC)cc(C(=O)Nc2ccc(S(=O)(=O)N3CCOCC3)cc2)c1	-9	12	25	9	3	0	nt	nt
O=C(CN1C(=O)NC2(CCc3ccccc32)C1=O)NCc1ccc(F)cc1 (centres undefined)	nt	2	-7	-5	nt	-1	nt	nt
CCc1ccc(C2=NN(c3ccc(S(N)(=O)=O)cc3)C(c3ccc(F)cc3)C2)cc1 (centres undefined)	18	-31	77*	-18	1	29	11	nt
CCCNc1nc(-c2ccccc2)c(C(=O)OCC)cc1C#N	5	43	63*	-43	-1	3	52*	64*
CN(CC(=O)Nc1ccc(Cl)c(C(F)(F)F)c1)C(=O)CCc1nc2ccccc2c(=O)[nH]1	-6	-19	54*	-11	1	-2	24	nt
COc1cc(NC(=O)c2ccccc2F)ccc1NC(=O)c1cc2ccccc2o1	22	-8	68*	-34	14*	16	32	63*
Cc1ccc(NC(=O)COC(=O)C2=NNC(=O)CC2)c(Br)c1	-10	-19	-15	-5	0	0	nt	nt
O=C(CCN1C(=O)/C(=C/c2ccccc2)SC1=S)N1CCCCCC1	10	-4	95*	-28	0	26	77*	52*
SMILES	Beta apoptosis	Jurkat NFkB inh	Mdm2-MdmX inh	697 NFkB inh	Bfl-1 A1 inh	NTR1 ag	Mdm2 MdmX conf	Full FLuc ctr
CN(C)CCN(C(=O)c1ccc(C(=O)c2ccccc2)cc1)c1nc2cc3c(cc2s1)OCCO3	-9	-91	2	-33	-2	0	nt	nt
COc1ccc(/C=C2\SC(=S)N(Cc3cccnc3)C2=O)cc1C	-3	-15	59*	-25	0	0	32	nt
Cc1ccc(N2C(=O)/C(=C/c3cccnc3)SC2=S)cc1	-1	-28	0	-34	0	-1	nt	nt
CCOc1ccc(CN(C)C(=O)CNC(=O)Cc2cccc3ccccc23)cc1	-6	-1	-12	-4	0	0	nt	nt
COc1ccc(N/C=C/C(=O)c2cc(OC)c(OC)c(OC)c2)cc1	31	35	68*	-4	0	4	60*	57*
O=C(OCn1ncc(Cl)c(Cl)c1=O)c1ccc(C(F)(F)F)cc1	nt	4	72*	-26	nt	-2	74*	53*
CN1CC(=O)N2C(c3ccc(Cl)cc3)c3[nH]c4ccccc4c3C[C@H]2C1=O (some centres undefined)	-2	-11	52*	21	2	2	14	nt
COc1ccc(OC)c(N/C=C/C(=O)c2ccccc2)c1	15	-12	58*	-220	-7	4	62*	155*
COc1ccccc1CNCC(O)(c1ccc(Cl)cc1)c1ccc(Cl)cc1	19	7	54*	4	-1	23	16	nt
CC(Sc1nncn1C)C(=O)Nc1ccc2ccccc2c1 (centres undefined)	nt	1	14	11	nt	-1	nt	nt
COc1cc(/C=C2\SC(=S)N(CCC(=O)Nc3cccc(O)c3)C2=O)cc(OC)c1OC	-1	6	12	9	0	15	nt	nt
NC(=O)c1ccc(NC(=O)COC(=O)c2c3c(nc4ccccc24)/C(=C\c2cccs2)CCC3)cc1	60	8	85*	21	0	17	75*	77*
